Laboratory results as given in paper PMC5540273 (PLoS ONE, 2017).

tested on: ERBB3; settings: concentration: 1 μM, replicates: in singlicate; n = 1
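Further: KINOMEscan kinase panel screen.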

**Q.** How did the “%Inh” value turn out when `O=C(Nc1n[nH]c2cc(-c3cccs3)ccc12)C1CC1` [SB-731284] was run?
**A.** 0%

**Q.** With `CNc1nccc(-c2ccc3c(N)n[nH]c3c2)n1` [GSK2206003] as the compound, how does the “%Inh” value read?
**A.** 8%

**Q.** For `COc1cccc(NC(=O)NCCNc2ccnc(Nc3ccc(F)cc3)n2)c1` [GSK1379879], which “%Inh” value is on record?
**A.** 24%

**Q.** With `CN(c1ccc2c(c1)nc(NCc1ccccc1)n2C)c1ccnc(Nc2ccc(CS(C)(=O)=O)cc2)n1.Cl` [GW811603] as the compound, how does the “%Inh” value read?
**A.** 28%

**Q.** With `Cc1ccc(O)cc1Nc1ccnc2cc(-c3ccc(CN4CCCCC4)o3)ccc12` [GW557777] as the compound, how does the “%Inh” value read?
**A.** 7%

**Q.** `Cc1cccc(Nc2nc(N[C@H]3CCCC[C@H]3N)ncc2C(N)=O)c1.Cl` [GSK986310] was tested. Which “%Inh” value did it give?
**A.** 0%

**Q.** `c1ccc(Oc2ccc(Nc3ccnc4cc(-c5ccc(CN6CCCCC6)o5)ccc34)cc2)nc1` [GW567143] was tested. Which “%Inh” value did it give?
**A.** 96%

**Q.** `CC(C)c1nc(-c2ccc(F)c(NS(=O)(=O)c3c(F)cccc3F)c2)c(-c2ccnc(Nc3ccc(N4CCOCC4)nc3)n2)s1` [GSK1804250] was tested. Which “%Inh” value did it give?
**A.** 98.8%

**Q.** Which “%Inh” value does the source give for `CCNc1nccc(-c2c(-c3ccc(F)cc3)ncn2C2CCN(C)CC2)n1` here?
**A.** 9%

**Q.** How did the “%Inh” value turn out when `Fc1cc(Cl)ccc1Nc1ccnc2cc(-c3ccc(CN4CCSCC4)o3)ccc12` [GW560106] was run?
**A.** 77%

**Q.** With `NCCC(NC(=O)c1cc(Br)c(-c2ccnc3[nH]ccc23)s1)c1ccccc1.O=C(O)C(F)(F)F.O=C(O)C(F)(F)F` (centres unmarked) [GSK1307810] as the compound, how does the “%Inh” value read?
**A.** 19%

**Q.** `Cc1ccc(NC(=O)c2ccc(Cl)c(Cl)c2)cc1-c1ccc(C(=O)Nc2ccncc2)cc1` [GSK1398460] was tested. Which “%Inh” value did it give?
**A.** 0%

**Q.** How did the “%Inh” value turn out when `O=C(O)C(F)(F)F.O=c1[nH]ccc2nc(N[C@@H]3CCNC3)nc(Nc3cc(Cl)cc(Cl)c3)c12` [GSK2188764] was run?
**A.** 0%

**Q.** How did the “%Inh” value turn out when `Nc1ncnc2scc(-c3ccc(NC(=O)Cc4cc(F)ccc4F)cc3)c12.O=C(O)C(F)(F)F` [SB-731254-M] was run?
**A.** 0%

**Q.** How did the “%Inh” value turn out when `Cc1ccc(NC(=O)c2ccnc(N3CCCCC3)c2)cc1-c1ccc(C(=O)NCC2CC2)cc1` [GW775610] was run?
**A.** 0%

**Q.** For `Fc1cc(Cl)ccc1Nc1ccnc2cc(-c3ccc(CN4CCOCC4)o3)ccc12` [GW560109], which “%Inh” value is on record?
**A.** 80%

**Q.** With `CS(=O)(=O)c1cccc(CNc2nc(Nc3ccc4c(c3)CCC(=O)N4)ncc2C(F)(F)F)c1` as the compound, how does the “%Inh” value read?
**A.** 0%

**Q.** Which “%Inh” value does the source give for `Cc1cc(-c2c(-c3ccc(F)cc3)ncn2CCCN2CCOCC2)nc(N)n1` [SB-222517] here?
**A.** 0%

**Q.** For `CN1CCN(Cc2ccc(NC(=O)Nc3ccc(N(C)c4ccnc(Nc5ccc(CS(C)(=O)=O)cc5)n4)cc3)cc2)CC1.Cl` [GW827654], which “%Inh” value is on record?
**A.** 45%

**Q.** Which “%Inh” value does the source give for `COc1cccc(C2=C(Nc3cccc(O)c3)C(=O)NC2=O)c1` [SB-390771] here?
**A.** 0%

**Q.** Which “%Inh” value does the source give for `O=C(Nc1n[nH]c2nc(-c3cccc(O)c3)ccc12)C1CC1` [SB-711805] here?
**A.** 0%

**Q.** How did the “%Inh” value turn out when `CN(c1ccc(NC(=O)Nc2cccc(Cl)c2)cc1)c1ccnc(N)n1.Cl` [GW830707] was run?
**A.** 17%

**Q.** `CC(=O)Nc1cn2nc(Oc3cccc(NC(=O)c4cccc(C(F)(F)F)c4)c3)ccc2n1` was tested. Which “%Inh” value did it give?
**A.** 41%

**Q.** With `COc1ccc(C)c(Nc2ccnc(Nc3ccc(-c4cnc[nH]4)cc3)n2)c1.Cl` [GW784041] as the compound, how does the “%Inh” value read?
**A.** 89%

**Q.** For `Cl.Cl.NC(CNC(=O)c1cc(Br)c(-c2ccnc3[nH]ccc23)s1)c1ccccc1` (centres unmarked) [GSK1322949], which “%Inh” value is on record?
**A.** 18%

tested on: ERBB4; settings: concentration: 1 μM, replicates: in singlicate; n = 1

**Q.** `Nc1ncc(-c2ccc3nccc(-c4ccncc4)c3c2)cc1S(=O)(=O)N1CCCCC1` [GSK1693850] was tested. Which “%Inh” value did it give?
**A.** 20%

**Q.** With `COc1cccc(CC(=O)N2CCc3cc(-c4cn(C)c5ncnc(N)c45)ccc32)c1` [GSK2608899] as the compound, how does the “%Inh” value read?
**A.** 0%

**Q.** `CC(C)NCC(Cc1ccccc1)NC(=O)c1cc(Br)c(-c2ccnc3[nH]ccc23)s1.Cl.Cl` (centres unmarked) [GSK1383281] was tested. Which “%Inh” value did it give?
**A.** 10%

**Q.** Which “%Inh” value does the source give for `Nc1ncc(-c2cn[nH]c2)c2scc(-c3ccc4c(c3)CCN4C(=O)Cc3ccccc3)c12` [GSK2593067] here?
**A.** 0%

**Q.** `Cc1cccc(Nc2nc(NCCN)ncc2C(N)=O)c1` [GSK1292139] was tested. Which “%Inh” value did it give?
**A.** 10%

**Q.** `CC(C)c1nc(-c2cccc(NS(=O)(=O)c3c(F)cccc3F)c2)c(-c2ccnc(Nc3ccc(N4CCOCC4)nc3)n2)s1.Cl` [GSK1723980] was tested. Which “%Inh” value did it give?
**A.** 95%

**Q.** How did the “%Inh” value turn out when `Cc1ccc(-c2ccc3occ(-c4ccc(S(C)=O)cc4)c3c2)nn1` (centres unmarked) was run?
**A.** 3%

**Q.** `COc1ccc(C2=C(Nc3cccc(O)c3)C(=O)NC2=O)cc1` [SB-390766] was tested. Which “%Inh” value did it give?
**A.** 12%

**Q.** `COc1ccc(NC(=O)c2ccoc2)cc1-c1ccc(C(=O)NCC2CC2)cc1` [GW810437] was tested. Which “%Inh” value did it give?
**A.** 7%

**Q.** `Cc1nn2c(=O)cc(N3CCO[C@H](C)C3)nc2n1Cc1cccc(Cl)c1Cl` [GSK2373693] was tested. Which “%Inh” value did it give?
**A.** 0%

**Q.** With `Cl.O=C(Nc1ccc(Oc2ccc3[nH]c(NC(=O)c4ccco4)nc3c2)cc1)Nc1cc(C(F)(F)F)ccc1F` [GW683134] as the compound, how does the “%Inh” value read?
**A.** 29%

**Q.** For `O=C(O)C(F)(F)F.O=c1[nH]ccc2nc(N[C@@H]3CCNC3)nc(Nc3ccc4c(c3)S(=O)(=O)CC4)c12` [GSK2181306], which “%Inh” value is on record?
**A.** 0%

**Q.** How did the “%Inh” value turn out when `O=C(Nc1n[nH]c2cc(-c3cccs3)ccc12)C1CC1` [SB-731284] was run?
**A.** 0%

**Q.** How did the “%Inh” value turn out when `CNc1nccc(-c2ccc3c(N)n[nH]c3c2)n1` [GSK2206003] was run?
**A.** 31%

**Q.** `COc1cccc(NC(=O)NCCNc2ccnc(Nc3ccc(F)cc3)n2)c1` [GSK1379879] was tested. Which “%Inh” value did it give?
**A.** 20%

**Q.** How did the “%Inh” value turn out when `CN(c1ccc2c(c1)nc(NCc1ccccc1)n2C)c1ccnc(Nc2ccc(CS(C)(=O)=O)cc2)n1.Cl` [GW811603] was run?
**A.** 17%

**Q.** For `Cc1ccc(O)cc1Nc1ccnc2cc(-c3ccc(CN4CCCCC4)o3)ccc12` [GW557777], which “%Inh” value is on record?
**A.** 0%

**Q.** `Cc1cccc(Nc2nc(N[C@H]3CCCC[C@H]3N)ncc2C(N)=O)c1.Cl` [GSK986310] was tested. Which “%Inh” value did it give?
**A.** 21%

**Q.** With `c1ccc(Oc2ccc(Nc3ccnc4cc(-c5ccc(CN6CCCCC6)o5)ccc34)cc2)nc1` [GW567143] as the compound, how does the “%Inh” value read?
**A.** 51%

**Q.** `CC(C)c1nc(-c2ccc(F)c(NS(=O)(=O)c3c(F)cccc3F)c2)c(-c2ccnc(Nc3ccc(N4CCOCC4)nc3)n2)s1` [GSK1804250] was tested. Which “%Inh” value did it give?
**A.** 78%

**Q.** Which “%Inh” value does the source give for `CCNc1nccc(-c2c(-c3ccc(F)cc3)ncn2C2CCN(C)CC2)n1` here?
**A.** 0%

**Q.** Which “%Inh” value does the source give for `Fc1cc(Cl)ccc1Nc1ccnc2cc(-c3ccc(CN4CCSCC4)o3)ccc12` [GW560106] here?
**A.** 39%

**Q.** For `NCCC(NC(=O)c1cc(Br)c(-c2ccnc3[nH]ccc23)s1)c1ccccc1.O=C(O)C(F)(F)F.O=C(O)C(F)(F)F` (centres unmarked) [GSK1307810], which “%Inh” value is on record?
**A.** 21%

**Q.** With `Cc1ccc(NC(=O)c2ccc(Cl)c(Cl)c2)cc1-c1ccc(C(=O)Nc2ccncc2)cc1` [GSK1398460] as the compound, how does the “%Inh” value read?
**A.** 4%

**Q.** For `O=C(O)C(F)(F)F.O=c1[nH]ccc2nc(N[C@@H]3CCNC3)nc(Nc3cc(Cl)cc(Cl)c3)c12` [GSK2188764], which “%Inh” value is on record?
**A.** 0%

**Q.** For `Nc1ncnc2scc(-c3ccc(NC(=O)Cc4cc(F)ccc4F)cc3)c12.O=C(O)C(F)(F)F` [SB-731254-M], which “%Inh” value is on record?
**A.** 53%

**Q.** Which “%Inh” value does the source give for `Cc1ccc(NC(=O)c2ccnc(N3CCCCC3)c2)cc1-c1ccc(C(=O)NCC2CC2)cc1` [GW775610] here?
**A.** 19%

**Q.** How did the “%Inh” value turn out when `Fc1cc(Cl)ccc1Nc1ccnc2cc(-c3ccc(CN4CCOCC4)o3)ccc12` [GW560109] was run?
**A.** 25%

**Q.** How did the “%Inh” value turn out when `CS(=O)(=O)c1cccc(CNc2nc(Nc3ccc4c(c3)CCC(=O)N4)ncc2C(F)(F)F)c1` was run?
**A.** 3%

**Q.** Which “%Inh” value does the source give for `Cc1cc(-c2c(-c3ccc(F)cc3)ncn2CCCN2CCOCC2)nc(N)n1` [SB-222517] here?
**A.** 0%

**Q.** How did the “%Inh” value turn out when `CN1CCN(Cc2ccc(NC(=O)Nc3ccc(N(C)c4ccnc(Nc5ccc(CS(C)(=O)=O)cc5)n4)cc3)cc2)CC1.Cl` [GW827654] was run?
**A.** 33%

**Q.** With `COc1cccc(C2=C(Nc3cccc(O)c3)C(=O)NC2=O)c1` [SB-390771] as the compound, how does the “%Inh” value read?
**A.** 2%

**Q.** For `O=C(Nc1n[nH]c2nc(-c3cccc(O)c3)ccc12)C1CC1` [SB-711805], which “%Inh” value is on record?
**A.** 0%

**Q.** Which “%Inh” value does the source give for `CN(c1ccc(NC(=O)Nc2cccc(Cl)c2)cc1)c1ccnc(N)n1.Cl` [GW830707] here?
**A.** 29%

**Q.** `CC(=O)Nc1cn2nc(Oc3cccc(NC(=O)c4cccc(C(F)(F)F)c4)c3)ccc2n1` was tested. Which “%Inh” value did it give?
**A.** 4%

**Q.** With `COc1ccc(C)c(Nc2ccnc(Nc3ccc(-c4cnc[nH]4)cc3)n2)c1.Cl` [GW784041] as the compound, how does the “%Inh” value read?
**A.** 0%

**Q.** `Cl.Cl.NC(CNC(=O)c1cc(Br)c(-c2ccnc3[nH]ccc23)s1)c1ccccc1` (centres unmarked) [GSK1322949] was tested. Which “%Inh” value did it give?
**A.** 0%
